Out of some 360,000 compounds screened, about 11,000 (3.1%) were called active. Not shown: some 2% with an inconclusive outcome. Rule as the data show it: active = fluorescence intensity above about 16000; inconclusive = no clear call, values can overlap the other calls; inactive = below that. Many of the other results were omitted from the sample, so actives are more common in it than they were.

The experiment in a line: compound fluorescence in toxin protease inhibitor counterscreen, primary screen, artefact control for toxin protease inhibitor project, biochemical, multiplex microsphere, HTS (AID 624483). Conditions: compound autofluorescence counterscreen, microsphere flow cytometry; stronger effect = higher value.
`Cc1ccc(NC(=O)c2oc(=O)c3ccccc3c2-c2ccccc2)c(C)c1`: the fluorescence intensity was 2070 (inactive).
The value for `Cc1ccn(CC(=O)N2N=C(C(F)F)CC2(O)C(F)F)n1` (stereo not given) was 2400 (inactive).
Regarding `CC12CCC(=O)C=C1CCC1C2C(O)CC2(C)C1CCC2(O)C(O)CO` (stereo not given), the fluorescence intensity was 5610 (inactive).
In the case of `COc1ccc(OCC(=O)OCCN(C)C)cc1`, the fluorescence intensity is 2140 (inactive).
Under `CC(=O)c1ccc(-c2cnc3c(NC=O)cc(-c4cccc(NS(C)(=O)=O)c4)cn23)cc1` stands 4010 (inactive).
The value for `Cc1nc(C(=O)Nc2ccc(Cl)cc2)sc1C1(C)CC(c2ccccc2)=NO1` (stereo not given) was 3390 (inactive); that for `CN(Cc1cn(Cc2ccc(C(F)(F)F)cc2)nn1)C1CN(Cc2cn(Cc3ccc(C(F)(F)F)cc3)nn2)S(=O)(=O)C1` (stereo not given) was 5810 (inactive).
The value for `Cn1nc(-c2ccc(Cl)cc2)c2cc(C(=O)NCc3ccco3)sc21` was 5560 (inactive); that for `Cc1nnsc1S(=O)(=O)Cc1ccccc1Cl` was 22200 (active).
As to `Cc1[nH]c2ccccc2c1C(=O)CN1CCCC(C)C1` (stereo not given), the fluorescence intensity was 3780 (inactive).
The value for `CN1CCN(C(=O)N2c3ccccc3CCc3ccccc32)CC1` was 4530 (inactive); that for `CC(=O)N(C1=NCCCS1)c1ccccc1F` was 24900 (active); that for `CCC(c1nnnn1-c1ccc2c(c1)OCCO2)N1CCN(c2ccc(C(F)(F)F)cn2)CC1` (stereo not given) was 5170 (inactive).
For `C[C@H]([C@@H](O)[C@@H](O)[C@@H](C)C(C)(C)C)[C@H]1CC[C@H]2C3CC[C@H]4C[C@H](OS(=O)(=O)O)[C@@H](OS(=O)(=O)O)C[C@]4(C)[C@H]3CC[C@]12C` (stereo not given in full), the fluorescence intensity was 4680 (inactive).
Under `COc1ccc(Cn2c(=O)oc3ccccc32)cc1` stands 2890 (inactive); under `COc1ccc(OCCCC(=O)OC(C)C(=O)Nc2ccccc2[N+](=O)[O-])cc1` (stereo not given), 3940 (inactive).
The value for `Cc1ccc(CCN2CC(C(=O)NCCc3ccccc3)CC2=O)cc1` (stereo not given) was 5840 (inactive).
The value for `Cc1cc2c(c(=O)n1C)C(C(C)C)C(C#N)=C(N)O2` (stereo not given) was 3460 (inactive); that for `O=C(COc1ccc([N+](=O)[O-])cc1Cl)Nc1ccc2[nH]c(=O)[nH]c2c1` was 4100 (inactive); that for `CC(C)NC(=O)N1Cc2cc(C(=O)NCC(F)(F)F)nc(-c3cccc(-c4cc5ccccc5o4)c3)c2[C@@H]1CCO` was 6410 (inactive).
`O=C(CSc1ncccn1)NC(=O)NCc1ccccc1`: the fluorescence intensity is 10500 (inactive).
The value for `Cn1c(=O)[nH]c(=O)c2c1nc(NCCCn1ccnc1)n2Cc1cccc(Br)c1` was 4650 (inactive); that for `Cc1ccc(S(=O)(=O)C2(S(=O)(=O)c3ccc(C)cc3)CCCC2)cc1` was 6800 (inactive).
The value for `Cc1cc(O)ccc1-c1cc(C(=O)NCc2cc(C(F)(F)F)cc(C(F)(F)F)c2)[nH]n1` was 4030 (inactive); that for `COc1ccc(N2CCN(C(=O)c3cn(C)c4ccc(S(=O)(=O)N5CCOCC5)cc4c3=O)CC2)cc1` was 5270 (inactive); that for `COc1ccc(C(=O)NCc2ccccc2C)cc1S(=O)(=O)NC1CCCC1` was 3480 (inactive).
For `CCOC(=O)N(C)c1c(CC)nc2c(OCc3ccccc3C(=O)OC)cccn12`, the fluorescence intensity is 3540 (inactive).
Under `CCc1nc2c(OCc3cccc(OC)c3)cccn2c1N(C)C(=O)C(C)C` stands 4100 (inactive).
As to `COc1cccc(CNC(=O)COc2cc(O)c3c(c2)OC(C)(C)CC3=O)c1`, the fluorescence intensity was 5480 (inactive).
Under `Cc1nn(CC(=O)NCCc2ccccc2)c(=O)c2cc3occc3n12` stands 4600 (inactive); under `COc1ccc(-c2cc(=O)oc3cc(OC(C)C(=O)Nc4ccc(CN5CCOCC5)cc4)ccc23)cc1` (stereo not given), 5340 (inactive); under `COc1cc(C2NC(=O)NC(c3ccccc3)=C2C(C)=O)c(Br)cc1OCC(N)=O` (stereo not given), 3130 (inactive).
On to `Cc1ccsc1-c1cc(C(=O)O)c2c(ccc3ccccc32)n1`, for which the fluorescence intensity is 3620 (inactive).
As for `CCc1nc2ccc(C(=O)NC3CCN(Cc4ccccc4)CC3)cn2c1N(C)CCN1CCOCC1`, the fluorescence intensity was 3530 (inactive).
The value for `COC(=O)c1sc(=S)n(-c2ccccc2)c1N` was 20900 (active); that for `CCCc1nc(-c2ccccc2O)n(-c2ccccc2)n1` was 3640 (inactive).
Under `Nn1c(SCC(=O)Nc2nccs2)nnc1-c1ccco1` stands 6070 (inactive); under `COC1=CC(=O)OC(c2ccc(OC)cc2)C1` (stereo not given), 3440 (inactive); under `CCCCC[C@H](C)N1C[C@@H](COCc2ccccc2)Oc2cc(N3CC[C@@H](N(C)C)C3)ccc2S1(=O)=O`, 5700 (inactive).
The value for `CCCNC(=O)CN(Cc1ccccc1F)S(=O)(=O)c1ccc(C)cc1` was 21400 (active).
Turning to `CCOc1ccc(OCC)c(NC(=O)C(NS(=O)(=O)c2ccc3c(c2)oc(=O)n3C)C(C)C)c1` (stereo not given), the fluorescence intensity was 20600 (active).
Consider `Cc1ccc(CSc2nnc(-c3cnccn3)n2C)cc1`, for which the fluorescence intensity is 4420 (inactive).
The value for `CC(C)N(C(=O)CSc1nc(COc2ccccc2)nc2ccccc12)C(C)C` was 3830 (inactive); that for `COCCCn1c(SCc2cccc(OC)c2)nc2cc(OC)c(OC)cc2c1=N` was 23400 (active).
With `CCN(CC(=O)Nc1ccc(OC)cc1)C(=O)c1ccc(Cl)c(S(=O)(=O)N2CCCC2)c1`, the fluorescence intensity is 3470 (inactive).
As to `COc1cc(OC)cc(-c2nc3nc(C)c(CCC(=O)NCc4ccco4)c(C)n3n2)c1`, the fluorescence intensity was 21000 (active).
As to `O=C(O)C1CCCCC1C(=O)Nc1ccc(Cl)cc1` (stereo not given), the fluorescence intensity is 25300 (active).
Under `O=C(O)CCC(=O)N(Cc1cccs1)Cc1cccs1` stands 9340 (inactive); under `CC(C)CCNC(=O)CN(C(=O)Cn1nnc(-c2ccc(F)cc2)n1)C1CCCC1`, 7590 (inactive); under `CCC1(C)Cc2c(sc3nnn(CC(=O)Nc4ccc(Cl)cc4)c(=O)c23)CO1` (stereo not given), 22700 (active).
Under `COC(=O)Cc1ccc(OC2(C)CCN(Cc3ccc4c(c3)OCCO4)C2)cc1` (stereo not given) stands 2970 (inactive); under `CCOc1ccc(NC(=O)CN(C)C(=O)Cc2sc(C)nc2-c2ccc(F)cc2)cc1OCC`, 8360 (inactive).
Under `COc1ccc(C2CC(c3cccc(OC)c3)=NN2c2ccc(S(N)(=O)=O)cc2)cc1` (stereo not given) stands 3270 (inactive); under `CCc1nc2ccc(C(=O)N3CCN(S(=O)(=O)CC)CC3)cn2c1N(C=O)CCC(C)C`, 3570 (inactive).
For the compound `Cc1cc(/C=C2/NC(=O)NC2=O)c(C)n1-c1cccnc1`, the fluorescence intensity was 8090 (inactive).
Take `C=CCn1c(SCc2csc(C)n2)nc2scc(-c3ccc(C)o3)c2c1=O`: the fluorescence intensity was 21100 (active).
Under `Cc1ncc([N+](=O)[O-])n1CCOC(=O)c1ccc(Br)cc1` stands 4830 (inactive); under `COc1c(C)cc(C(O)c2ncc(-c3cccc(C(F)(F)F)c3)[nH]2)cc1C` (stereo not given), 2880 (inactive).
Under `Cc1ccc(C(C)C)c(OCc2nnc(SCC(=O)Nc3nccs3)n2C)c1` stands 17800 (active); under `CC/S(CC1CC1(Cl)Cl)=N\S(=O)(=O)c1ccc(C)cc1` (stereo not given), 19500 (active).
The value for `Cc1nn(Cc2ccccc2)c(C)c1NS(=O)(=O)c1ccccc1` was 5640 (inactive); that for `O=C(c1ccco1)N1CCN(C(=S)Nc2cc(F)cc(F)c2)CC1` was 5420 (inactive).
For the compound `CCOC(=O)[C@]12CCC=C1N(Cc1ccco1)C(=O)[C@H](CC(=O)NCc1cccc(C(F)(F)F)c1)C2`, the fluorescence intensity is 4290 (inactive).
Under `Cc1c(C(=O)Nc2ccccc2Cl)oc2ccc(S(=O)(=O)N3CCC4(CC3)OCCO4)cc12` stands 22400 (active).
Under `CCOC(=O)c1ccc(N2C(=O)CC(N3CCC(C(=O)OCC)CC3)C2=O)cc1` (stereo not given) stands 2510 (inactive).
Under `COc1ccc(S(=O)(=O)N(C)CC(=O)Nc2ccc3c(c2)OCCO3)cc1OC` stands 3400 (inactive); under `O=C(CN1CCN(S(=O)(=O)c2ccc(Cl)s2)CC1)N1CCCCC1`, 2870 (inactive); under `CCOC(=O)c1c(-c2ccccc2)oc2cc(Br)c(O)c(C=O)c12`, 3500 (inactive).
With `CCc1ccc2nc(Nc3ncc(C(C)=O)c(C)n3)nc(C)c2c1`, the fluorescence intensity is 3620 (inactive).
Under `CN(c1cccc(NC(=O)c2ccc(CN3CCc4ccccc4C3)cc2)c1)S(C)(=O)=O` stands 3600 (inactive); under `Cc1[nH]c2ccccc2c1C(=O)CN1CC(C)CC(C)C1` (stereo not given), 4370 (inactive); under `O=C(Nc1ccc(S(=O)(=O)N2CCOCC2)cc1)c1ccc2ncsc2c1`, 4800 (inactive).
For `O=C(COC(=O)c1ccc(Cl)nc1)NCc1cccs1`, the fluorescence intensity is 4330 (inactive).
Regarding `O=C1CN(C(=O)COC(=O)/C=C/c2ccc(F)cc2)c2ccccc2N1`, the fluorescence intensity was 2990 (inactive).
The value for `c1ccc(C2CNCc3c2ccc2ccccc32)cc1` (stereo not given) was 10400 (inactive); that for `CCOC(=O)c1cc2c(ccn2C)n1CC(=O)N1CCC(C)CC1` was 4040 (inactive).
The value for `Cc1cc(Br)cn2c(Cc3ccccc3C(F)(F)F)c(C3CCCCC3)nc12` was 4420 (inactive); that for `CC(CC(=O)Nc1ccc(F)cc1F)S(=O)(=O)c1ccc2c(c1)NC(=O)CO2` (stereo not given) was 6050 (inactive); that for `Cc1ccc(CNC(=O)Nc2nnc([C@H]3C[C@H](O)[C@@H](CO)O3)s2)cc1` was 2810 (inactive).
The value for `CCOC(=O)c1c(-c2ccccc2)oc2ccc(OC(=O)N(C)C)cc12` was 18300 (active); that for `CCOC(=O)c1cnc2nc(SCc3ccccc3Cl)[nH]n2c1=O` was 4010 (inactive).
On to `Cc1ccc(-n2c(C)cc(C(=O)CSc3nnc4ccccn34)c2C)cc1`, for which the fluorescence intensity was 2510 (inactive).
Under `Cn1c(C(=O)NCCCN2CCCCC2)cc2sccc21` stands 8510 (inactive).
Under `Fc1ccc(N2CCN(Cc3ccc4c(c3)OCO4)CC2)cc1` stands 22800 (active); under `O=c1[nH][nH]c2c1[C@H](c1ccc(Cl)cc1)O[C@H](CCc1ccccc1)C2`, 5920 (inactive); under `O=C1NC[C@H](CCCCN2CCN(CCc3ccccc3)C(=O)C2=O)N(CC2CCCCC2)C1=O`, 5200 (inactive).
Under `CCCCCCSc1nsc(N)n1` stands 6410 (inactive).
Regarding `CC1(C)Cc2ccccc2-c2[nH]c(=S)[nH]c(=O)c21`, the fluorescence intensity is 4400 (inactive).
Under `CCOC(=O)C1(C(F)(F)F)N=C(N(C)C)OC(N(C)C)=N1` stands 2190 (inactive); under `COCC(C)n1c(SCC(=O)NC2CCCCC2C)nc2ccccc2c1=O` (stereo not given), 2940 (inactive).
